# Results reported in paper PMC13083723 (Patterns, 2026).
# In all, about 5,400 compounds went through this assay and about 190 (3.5%) showed an effect of 50% or more. The full list was thinned out, with strong results kept by preference.
# Test system: Vero-E6
# Test: primary screen, phospholipidosis by LipidTOX staining; higher = more effect of the substance
# Details: 10 µM
# How it was run: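 Drug-induced phospholipidosis detected with HCS LipidTOX Red reagent in Vero-E6 cells. Compounds tested at 10 μM, with amiodarone (10 μM) as positive control and DMSO (0.1 v/v %) as vehicle.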
row,SMILES,result_ITMP [%]
1,O=C([O-])P(=O)([O-])[O-],-2.03
2,CCCC1(CCC)CCC2(CCN(CCCN(CC)CC)C2)CC1,109
3,N=C(N)Nc1ccc2[nH]c3c(c2c1)C[C@@]1(O)C2Cc4ccc(O)c5c4[C@@]1(CCN2CC1CC1)[C@H]3O5,-0.46
4,N#Cc1cc(CN2CCC(Nc3ncnc4sc(Cl)cc34)CC2)ccc1F,18.7
5,CC(N)Cc1c[nH]c2ccc(O)cc12 (stereo not drawn),-1.42
6,C=C1C(=O)O[C@@H]2[C@H]3C(C)=CC[C@@]34O[C@@]4(C)CC[C@@H]12,2.15
7,C[C@]12CC[C@@H]3c4ccc(OC(=O)N(CCCl)CCCl)cc4CC[C@H]3[C@@H]1CC[C@@H]2OP(=O)([O-])[O-],-4.08
8,C=C1/C(=C/C=C2\CCC[C@]3(C)[C@@H]([C@H](C)/C=C/[C@@H](C)C(C)C)CC[C@@H]23)C[C@@H](O)C[C@@H]1O,-2.6
9,NC1=N[C@H]2[C@H](CCCCC(=O)O)SC[C@H]2N1,-5.63
10,CC(=O)NCCCS(=O)(=O)[O-],7.64
11,CCC(=O)Nc1cccc(Oc2nc(Nc3ccc(N4CCN(C)CC4)cc3OC)ncc2Cl)c1,-5.58
12,CC[C@H](C)[C@H](NC(=O)[C@H](CCC(=O)O)NC(=O)[C@H](CCC(=O)O)NC(=O)[C@H](Cc1ccccc1)NC(=O)[C@H](CC(=O)O)NC(=O)CNC(=O)[C@H](CC(N)=O)NC(=O)CNC(=O)CNC(=O)CNC(=O)CNC(=O)[C@@H]1CCCN1C(=O)[C@H](CCCNC(=N)N)NC(=O)[C@@H]1CCCN1C(=O)[C@H](N)Cc1ccccc1)C(=O)N1CCC[C@H]1C(=O)N[C@@H](CCC(=O)O)C(=O)N[C@@H](CCC(=O)O)C(=O)N[C@@H](Cc1ccc(O)cc1)C(=O)N[C@@H](CC(C)C)C(=O)O,0.65
13,CN1CCN(c2ccc(OC(F)(F)F)c(Nc3ncc4c(n3)-c3c(c(C(N)=O)nn3CCO)CC4)c2)CC1,-0.49
14,CC/C(=C(\c1ccccc1)c1ccc(OCCN(C)C)cc1)c1ccccc1,49.4
15,O=C([O-])C(O)C(O)C(O)C(O)CO (stereo not drawn),-6.08
16,CO[C@H]1/C=C/O[C@@]2(C)Oc3c(C)c(O)c4c(O)c(cc([O-])c4c3C2=O)NC(=O)/C(C)=C\C=C\C(C)[C@H](O)[C@@H](C)[C@@H](O)[C@@H](C)[C@H](OC(C)=O)[C@@H]1C (stereo partly drawn),-1.11
17,CCC(=O)O[C@H]1CCC2C3CCC4=CC(=O)CC[C@]4(C)C3CC[C@@]21C (stereo partly drawn),5.62
18,Cn1nccc1Nc1nccc(-c2ccn([C@H](CO)c3ccc(Cl)c(F)c3)c(=O)c2)n1 [R4A_0003897_001 / SPE_K86309810],-3.82
19,CC[C@@H]1C(=O)N(C)c2cnc(Nc3ccc(C(=O)NC4CCN(C)CC4)cc3OC)nc2N1C1CCCC1,66.8
20,C[C@H](NC(=O)CCc1nc2ccccc2c(=O)[nH]1)c1ccccc1 [R4A_0003503_001 / SPE_A63444178],0.66
21,Cc1cc(CN)cc(C)c1NC(=O)c1ccc(-c2cc(Cl)ccc2Cl)o1,36.2
22,O=S(=O)(c1ccccc1)c1cnc2c(N3CCNCC3)cccc2c1,39.6
23,COCCCC/C(=N\OCCN)c1ccc(C(F)(F)F)cc1,48.9
24,CC(C)(O)c1ccccc1CC[C@@H](SCC1(CC(=O)[O-])CC1)c1cccc(/C=C/c2ccc3ccc(Cl)cc3n2)c1,3.69

row,SMILES,result_ITMP [%]
1,O=C(Nc1ccccc1)Nc1ccc(-c2ccc(C(=O)[C@@H]3CCC[C@H]3C(=O)O)cc2)cc1 [R4A_0000400_001 / SPE_K81614372],-1.59
2,Fc1ccc(-n2cc(CCCCN3CCC4(CC3)OCc3ccccc34)c3ccccc32)cc1,26.9
3,Cn1cnc2nc(O)nc(O)c21,0.82
4,OC[C@@H](O)C(O[C@@H]1O[C@H](CO)[C@H](O)[C@H](O)[C@H]1O)[C@H](O)[C@@H](O)CO (stereo partly drawn),-8.28
5,CC(O)(P(=O)([O-])O)P(=O)([O-])O,-0.98
6,CCCN1C[C@@H](NS(=O)(=O)N(CC)CC)C[C@@H]2Cc3c(O)cccc3C[C@H]21,0.96
7,C=CC(=O)Nc1cccc(Oc2nc(Nc3ccc(N4CCN(C)CC4)cc3)nc3ccsc23)c1,37.8
8,O=C(CCn1cnc2c(O)ncnc21)Nc1ccc(C(=O)O)cc1,-5.54
9,CCCCCS(=O)(=O)CCCCCCCCCCn1c(-c2ccc(O)cc2)c(C)c2cc(O)ccc21,-3.27
10,CN1CCC(=C2c3ccccc3C=Cc3ccccc32)CC1,77.3
11,CN(C)CCOc1ccc(/C(=C(/CCCl)c2ccccc2)c2ccccc2)cc1,20.4
12,CN1CCC(=C2c3ccccc3Sc3ccccc32)CC1,44.9
13,CC(C)(C)C(=O)CN1C(=O)[C@H](NC(=O)Nc2cccc(C(=O)O)c2)CN(C2CCCCC2)c2ccccc21,-0.97
14,CN1CCN(c2cc(-c3ccccc3)nc(N)n2)CC1,5.46
15,CC(C)(C)C(=O)Oc1ccc(S(=O)(=O)Nc2ccccc2C(=O)NCC(=O)[O-])cc1,-1.15
16,CCCC(CCC)C(=O)NCc1ccc2c(cnn2-c2ccccc2OC)c1,0.82
17,Cn1cc(C(=O)C(=O)N[C@H]2CN3CCC2CC3)c2ccccc21,4.71
18,CN1CCC(CNc2ccc3ncc(-c4cccc(OC(F)(F)F)c4)n3n2)CC1,62.4
19,CCn1c(=O)[nH]c2ccccc21,-2.45
20,COc1ccc(Cl)c(Nc2ncnc3cc(OCC4CCN(C)CC4)c(OC)cc23)c1,9.6
21,CCNC(=O)N1CCN(CCCC(c2ccc(F)cc2)c2ccc(F)cc2)CC1,8.88
22,CCN(CCCc1ccccc1)CCCc1ccccc1,58.9
23,N=C(N)NCCC[C@@H](NC(=O)[C@@H]1CCCN1C(=O)[C@@H]1CSSC[C@H](N)C(=O)N[C@@H](Cc2ccc(O)cc2)C(=O)N[C@@H](Cc2ccccc2)C(=O)N[C@@H](CCC(N)=O)C(=O)N[C@@H](CC(N)=O)C(=O)N1)C(=O)NCC(N)=O,-1.55
24,O=c1c(-c2ccc(O)cc2)coc2c(O[C@@H]3O[C@H](CO)[C@@H](O)[C@H](O)[C@H]3O)c(O)ccc12,-5.15

row,SMILES,result_ITMP [%]
1,O=C1[C@@H]2[C@H]3CC[C@H](C3)[C@@H]2C(=O)N1C[C@@H]1CCCC[C@H]1CN1CCN(c2nsc3ccccc23)CC1,3.52
2,CCCCCN(C)CCC(O)(P(=O)([O-])O)P(=O)(O)O,3.23
3,CN1C[C@@H]2CN(c3ccc(-c4ccccc4)nn3)C[C@@H]2C1,-1.43
4,CCN(CC)CCCN(c1ccccc1)C1Cc2ccccc2C1,51.9
5,O=C([O-])CN(CCN(CC(=O)[O-])CC(=O)O)CCN(CC(=O)[O-])CC(=O)O,0.03
6,C[C@]12C=CC(=O)C=C1CCC1C2[C@@H](O)C[C@@]2(C)C1CC[C@]2(O)C(=O)COP(=O)([O-])[O-] (stereo partly drawn),-4.14
7,N=C(N)SCc1ccc(B(O)O)cc1,-0.1
8,COc1cc(NC(C)CCCN)c2ncccc2c1 (stereo not drawn),1.37
9,COc1ccc(NS(=O)(=O)c2ccc(I)cc2)cc1N1CCN(C)CC1,16.4
10,O=C(CCCN1CCC(O)(c2ccc(Cl)cc2)CC1)c1ccc(F)cc1,3.22
11,Cc1ccc(C(=O)N(CCCN)[C@@H](c2nc3cc(Cl)ccc3c(=O)n2Cc2ccccc2)C(C)C)cc1,75.7
12,O=C([O-])C1[O][Sb]2[O]C(=O)C([O]2)C(C(=O)[O-])[O][Sb]2[O]C(=O)C1[O]2 (stereo not drawn),-8.7
13,COc1cc2ncnc(Nc3cccc(Cl)c3F)c2cc1OC(=O)N1CCN(C)C[C@H]1C,10.7
14,CO[C@@]12[C@@H]3NC3CN1C1=C(C(=O)C(N)=C(C)C1=O)[C@@H]2COC(N)=O (stereo partly drawn),0.39
15,COc1cc(OC)cc(N(CCNC(C)C)c2ccc3ncc(-c4cnn(C)c4)nc3c2)c1,55.2
16,COc1cc2c(NC3CCN(C(C)C)CC3)nc(C3CCCCC3)nc2cc1OCCCN1CCCC1,60.7
17,Cc1cc(Nc2cc(CN3CCOCC3)c3nc(C)c(Cc4ccc(Cl)cc4F)n3n2)[nH]n1,13
18,O=C([O-])CCCc1ccccc1,0.94
19,O=C(NCCN1CCC2(CC1)C(=O)NCN2c1cccc(F)c1)c1ccc2ccccc2c1,55.1
20,Nc1ncnc2c1c(-c1cccc(OCc3ccccc3)c1)cn2[C@H]1C[C@@H](CN2CCC2)C1,69.4
21,C=CCN.ClCC1CO1 (stereo not drawn),-4.42
22,CCN1CCN(Cc2ccc(C(=O)Nc3ccc(C)c(Oc4ccc5c(c4)CC(=O)N5)c3)cc2C(F)(F)F)CC1,99.1
23,Nc1nc2c(c(N3CCNCC3)n1)CCC1=C2[C@@H]2CCCC[C@@H]2O1,70.7
24,COc1cc2nccc(Oc3ccc(NC(=O)C4(C(=O)Nc5ccc(F)cc5)CC4)cc3)c2cc1OC,0.07
